Common to all, as to test: NCI-60 one-dose screen, 48 h (100 = growth as untreated, 0 = no growth, -100 = all killed)
One experiment has as its system SR leukemia. The note with it: 10 µM unless noted.
Another experiment has as its system RPMI-8226 leukemia. As to conditions: 10 µM.
Another experiment concerns OVCAR-8 ovarian. As to conditions: 10 µM unless noted.
A further experiment deals with OVCAR-5 ovarian. The note with it: 10 µM unless noted.
Another experiment deals with IGROV1 ovarian. The note with it: 10 µM unless noted.
In another experiment the test system is OVCAR-3 ovarian. As to conditions: 10 µM unless noted.
For the next experiment, the system named is HS 578T breast. As to conditions: 10 µM unless noted.
The subject of a further experiment is NCI/ADR-RES ovarian. As to conditions: 10 µM unless noted.
A further experiment deals with OVCAR-4 ovarian. As to conditions: 10 µM unless noted.
The next experiment relates to SK-OV-3 ovarian. The note with it: 10 µM.

The values that follow come from PubChem BioAssay (NCI).

This is part of a sample that, as a whole, favours compounds with a hit. Of some 83,000 tested, about 20% had one in any assay.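 How to read the values: 0–100, growth inhibition (40 = 60% inhibited); 0, no net growth; -100 to 0, cell death (-40 = 40% of starting cells died; -100 = all dead).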 A number with no mark means an inactive call. Calls of active or inactive are those of the source. Rule for the calls: active = growth percent below 10; inactive = the rest.

For `Cc1cccc2c(=O)c3c(sc12)c(NCCNCCO)nc1ccccc13`, the growth was -44.1% (active) in the experiment on SR leukemia; -34.2% (active) with RPMI-8226 leukemia; 34% with OVCAR-8 ovarian; 64.9% with OVCAR-5 ovarian; 16.1% in the experiment on IGROV1 ovarian; 45.1% in the experiment on OVCAR-3 ovarian. Besides, the figures for the growth in the experiment with HS 578T breast and with NCI/ADR-RES ovarian were 54.5% and 45.1%, respectively.

On to `COC(=O)c1c2c(c(C)[n+]([O-])c1C)C(=O)C=C(NCc1cccc(OC)c1)C2=O`, for which the growth is -8.2% (active) with SR leukemia; -35.5% (active) in the experiment on RPMI-8226 leukemia; -23.7% (active) in the experiment with OVCAR-8 ovarian; -90.3% (active) with OVCAR-5 ovarian; -64% (active) with IGROV1 ovarian; -51% (active) in the experiment with OVCAR-3 ovarian. In addition, the growth in the experiment on HS 578T breast is -22.2% (active); in the experiment with NCI/ADR-RES ovarian, -25.6% (active).

For `COc1cc(-c2ccc3cc(OC)c(OC)c(OC)c3c2)cc(OC)c1OC`, the growth in the experiment on SR leukemia is 4.29% (active); in the experiment with OVCAR-8 ovarian it was 78.4%; in the experiment with OVCAR-5 ovarian, 82%; in the experiment with OVCAR-4 ovarian, 61.2%; with SK-OV-3 ovarian it was 76.7%; in the experiment on IGROV1 ovarian it was 68.6%. Moreover, the figures for the growth in the experiment on OVCAR-3 ovarian and in the experiment on HS 578T breast were 78.9% and 69.1%, respectively.

`COc1ccc(OC2=CC(=O)c3ccc(C)nc3C2=O)cc1`: the growth in the experiment on SR leukemia was 51.2%; with RPMI-8226 leukemia, 79.7%; in the experiment with OVCAR-8 ovarian, 80.7%; with OVCAR-5 ovarian, 114%; in the experiment with IGROV1 ovarian it was 87.8%; in the experiment on OVCAR-3 ovarian it was 72.3%. Further, the growth is 83.2% with HS 578T breast and 87.5% with NCI/ADR-RES ovarian.

As to `COc1cc(C2CC(=O)Nc3c2ccc2ccccc32)cc(Br)c1OC` (stereo not given), the growth is -6.32% (active) with SR leukemia; 27.7% in the experiment on OVCAR-8 ovarian; 45.1% in the experiment with OVCAR-5 ovarian; 41% with OVCAR-4 ovarian; 2.95% (active) in the experiment on SK-OV-3 ovarian; 32.4% in the experiment with IGROV1 ovarian. The growth in the experiment with OVCAR-3 ovarian is -26.3% (active); in the experiment with HS 578T breast, 14%; in the experiment on NCI/ADR-RES ovarian it was -10.7% (active).

For `Cc1ccc(-c2nnc(COc3ccc(-c4nnc(N)s4)cc3)o2)cc1`, the growth in the experiment on SR leukemia was 5.12% (active); in the experiment with OVCAR-8 ovarian, 100%; in the experiment on OVCAR-5 ovarian, 113%; in the experiment with OVCAR-4 ovarian it was 58%; in the experiment on SK-OV-3 ovarian, 80.7%; in the experiment on IGROV1 ovarian, 108%. Further, the results for the growth in the experiment on OVCAR-3 ovarian, with HS 578T breast and in the experiment on NCI/ADR-RES ovarian were 98.1%, 85% and 95%, respectively.

In the case of `O=C(COc1ccc(/C=C2\CSc3ccccc3C2=O)cc1)c1ccc(Cl)cc1`, the growth is 93.1% in the experiment with SR leukemia; 95.8% with RPMI-8226 leukemia; 110% in the experiment with OVCAR-8 ovarian; 107% in the experiment with OVCAR-4 ovarian; 107% with SK-OV-3 ovarian; 109% in the experiment with HS 578T breast.

Turning to `COc1cc2cc(Oc3ccc(NC(=O)Nc4cccc(C(F)(F)F)c4)cc3)c(C)nc2cc1OCCN1CCCCC1`, the growth with SR leukemia is -19.4% (active); with OVCAR-8 ovarian, -38.7% (active); in the experiment on OVCAR-5 ovarian, 61.6%; in the experiment on OVCAR-4 ovarian, -12.9% (active); in the experiment with IGROV1 ovarian, -31.2% (active); with OVCAR-3 ovarian, -92.6% (active). Besides, the growth with HS 578T breast is -53.6% (active); in the experiment with NCI/ADR-RES ovarian, 20.1%.

For `NC(=S)N/N=C1\c2ccccc2-c2c(F)c(F)c(F)c(F)c21`, the growth in the experiment on SR leukemia was 2.57% (active); in the experiment with OVCAR-8 ovarian it was 39.6%; in the experiment on OVCAR-5 ovarian it was 108%; in the experiment with OVCAR-4 ovarian it was 56.5%; with SK-OV-3 ovarian, 98.8%; with IGROV1 ovarian it was 20.8%. Also, the growth was 61.6% in the experiment on OVCAR-3 ovarian, 107% in the experiment on HS 578T breast and 10.2% with NCI/ADR-RES ovarian.

Take `Nc1c(Br)cc(Br)cc1-c1n[nH]c(=O)[nH]c1=O`: the growth with SR leukemia is 7.84% (active); in the experiment with OVCAR-8 ovarian it was 105%; in the experiment on OVCAR-5 ovarian, 97.2%; in the experiment with OVCAR-4 ovarian, 98.5%; in the experiment with SK-OV-3 ovarian, 93.4%; in the experiment on IGROV1 ovarian, 105%. Besides, the values for the growth in the experiment on OVCAR-3 ovarian, in the experiment with HS 578T breast and in the experiment on NCI/ADR-RES ovarian were 113%, 78.3% and 103%, respectively.

For `COc1cc(-c2nc(SC(C)C)nc(Nc3cccc(C)c3)c2C#N)cc(OC)c1OC`, the growth with SR leukemia was 95%; with OVCAR-8 ovarian, 93.5%; with OVCAR-5 ovarian, 107%; in the experiment on OVCAR-4 ovarian it was 107%; with IGROV1 ovarian, 103%; with OVCAR-3 ovarian, 115%. Besides, the growth with HS 578T breast is 104%; with NCI/ADR-RES ovarian, 105%.

For `Oc1ccccc1/C=N/Nc1nc2ccccc2s1`, the growth is 43.7% with SR leukemia; 57.3% with OVCAR-8 ovarian; 91.8% in the experiment on OVCAR-5 ovarian; 19.9% with OVCAR-4 ovarian; 57.5% in the experiment on SK-OV-3 ovarian; 13.8% with OVCAR-3 ovarian. Also, the growth in the experiment on HS 578T breast was 65.2%; in the experiment with NCI/ADR-RES ovarian it was 51.6%.

Consider `CC1CCCCN1S(=O)(=O)c1ccc(CN=C=S)cc1` (stereo not given), for which the growth was 5.92% (active) with SR leukemia; 78.7% in the experiment on OVCAR-8 ovarian; 93% in the experiment on OVCAR-5 ovarian; 100% in the experiment with OVCAR-4 ovarian; 60.9% with IGROV1 ovarian; -55.6% (active) in the experiment with OVCAR-3 ovarian. The growth in the experiment on HS 578T breast was 59.4%; in the experiment on NCI/ADR-RES ovarian, 102%.

Turning to `CCCOC(=O)c1ccc2c(c1)[N+](=O)C(C(=O)c1ccccc1)=C(C(F)(F)F)[N+]2=O`, the growth is -41.4% (active) in the experiment with SR leukemia; -86% (active) in the experiment on OVCAR-8 ovarian; -87.7% (active) in the experiment with OVCAR-5 ovarian; -73.1% (active) with OVCAR-4 ovarian; -99.9% (active) with SK-OV-3 ovarian; -74.4% (active) in the experiment on IGROV1 ovarian. The growth in the experiment with OVCAR-3 ovarian was -95.3% (active); in the experiment on HS 578T breast, -52% (active); with NCI/ADR-RES ovarian, -43.1% (active).
